In the supplement of paper PMC7411054:
Structures can show the parent of a compound that is named as a salt.

system: WPMY1-TUBA1B-RELA; experiment: phenotypically active (imaging signature differs from DMSO and reproducible) at any of 0.3-9 uM (binary (1 = active, 0 = inactive)); higher = active; conditions: treatment time: 24 h
Procedure, shortened: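 Phenotypic activity depended on meeting both a deviation and a reproducibility criterion. The fifteen gene-edited A549, HepG2 and WPMY1 reporter lines were treated at 0.3, 1, 3 or 9 µM for 24 h, four wells each, then imaged live with features normalised to solvent control wells. Deviation required ≥3 of 4 wells past the 95th percentile of control Euclidean distances, and reproducibility a median replicate Pearson correlation above the 95th percentile of non-replicates.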

| Compound | phenotypically active |
| --- | --- |
| OCc1ccccc1O[C@@H]1O[C@H](CO)[C@@H](O)[C@H](O)[C@H]1O [Salicin] | 0 (inactive) |
| O=C(c1ccc(C(=O)N2CCC(N3CCCC3)CC2)c(Nc2ccccc2)c1)N1CCC(N2CCCC2)CC1 | 0 (inactive) |
| O=c1[nH]cc(F)c(=O)[nH]1 [5-Fluorouracil] | 0 (inactive) |
| CC[C@H](C)[C@H](NC(=O)OCc1ccccc1)C(=O)N[C@@H](CCC(=O)OC(C)(C)C)C(=O)N[C@@H](C)C(=O)N[C@H](C=O)CC(C)C | 1 (active) |
| CN1CCN(C2=Nc3cc(Cl)ccc3Nc3ccccc32)CC1 [clozapine] | 0 (inactive) |
| Cc1cc(C(C)(C)C)c(O)c(C)c1CC1=NCCN1 [oxymetazoline] | 0 (inactive) |
| CC1(C)NC(=O)N(c2ccc([N+](=O)[O-])c(C(F)(F)F)c2)C1=O [nilutamide] | 0 (inactive) |
| CCN1CCN(C(c2cccnc2)c2cc(Cl)c3cccnc3c2O)CC1 (stereo not given) | 0 (inactive) |
| CCOc1cc(N2CCC(O)CC2)ccc1Nc1ncc2c(n1)N(C)c1ccccc1C(=O)N2C | 1 (active) |
| Cc1c2oc3c(C)ccc(C(=O)NC4C(=O)NC(C(C)C)C(=O)N5CCCC5C(=O)N(C)CC(=O)N(C)C(C(C)C)C(=O)OC4C)c3nc-2c(C(=O)NC2C(=O)NC(C(C)C)C(=O)N3CCCC3C(=O)N(C)CC(=O)N(C)C(C(C)C)C(=O)OC2C)c(N)c1=O (stereo not given) [Actinomycin D] | 1 (active) |
| Nc1nc2ccc(OC(F)(F)F)cc2s1 [riluzole] | 0 (inactive) |
| NCCNS(=O)(=O)c1cccc2cnccc12 [H-9 dihydrochloride] | 0 (inactive) |
| N#Cc1c(NC(=O)c2cccc3ccccc23)sc2c1CCCC2 | 1 (active) |
| COc1ccc2c(Oc3ccc(NC(=O)c4c(C)n(CC(C)(C)O)n(-c5ccccc5)c4=O)nc3)ccnc2c1 | 0 (inactive) |
| C[C@@H](c1ncncc1F)[C@](O)(Cn1cncn1)c1ccc(F)cc1F [voriconazole] | 0 (inactive) |
| CN1C/C(=C/c2ccc(B(O)O)cc2)C(=O)/C(=C/c2ccc(B(O)O)cc2)C1 | 1 (active) |
| Nc1ccn([C@@H]2O[C@H](CO)[C@@H](O)C2(F)F)c(=O)n1 [gemcitabine] | 1 (active) |
| Oc1ccc(Nc2nc(-c3ccc(Cl)cc3)cs2)cc1 | 1 (active) |
| C/C(=C/C(=O)Nc1ccccc1C(=O)O)c1ccc2ccccc2c1 | 0 (inactive) |
| NCCC(O)(P(=O)(O)O)P(=O)(O)O [pamidronate] | 0 (inactive) |

| Compound | phenotypically active |
| --- | --- |
| CCN1CCN(c2ccc(Nc3cc(N(C)C(=O)Nc4c(Cl)c(OC)cc(OC)c4Cl)ncn3)cc2)CC1 | 0 (inactive) |
| Cc1nc(NC(=O)N2CCC[C@H]2C(N)=O)sc1-c1ccnc(C(C)(C)C(F)(F)F)c1 [alpelisib] | 1 (active) |
| CCN(CC)CCCC(C)Nc1ccnc2cc(Cl)ccc12 (stereo not given) [chloroquine] | 1 (active) |
| C[C@H]1O[C@H](O[C@H]2[C@H](O)[C@@H](O)[C@@H](O[C@H]3[C@H](O)[C@@H](O)[C@H](O)O[C@@H]3CO)O[C@@H]2CO)[C@H](O)[C@@H](O)[C@@H]1N[C@H]1C=C(CO)[C@@H](O)[C@H](O)[C@H]1O [Acarbose] | 0 (inactive) |
| C/C(=C/c1ccc(C(=O)O)cc1)c1ccc2c(c1)C(C)(C)CCC2(C)C | 0 (inactive) |
| Cc1ccc(S(=O)(=O)/C=C/C#N)cc1 | 0 (inactive) |
| O=c1cc(-c2cccc3c2Sc2ccccc2S3)oc(N2CCOCC2)c1 | 0 (inactive) |
| CCCc1nc2c(C)cc(-c3nc4ccccc4n3C)cc2n1Cc1ccc(-c2ccccc2C(=O)O)cc1 [telmisartan] | 0 (inactive) |
| CC(C)CCN1c2nc(Nc3cc(F)c(O)c(F)c3)ncc2N(C)C(=O)C1C (stereo not given) | 1 (active) |
| COc1cc2nccc(Oc3ccc(NC(=O)NC4CC4)c(Cl)c3)c2cc1C(N)=O [lenvatinib] | 0 (inactive) |
| Nc1cc(C(F)(F)F)c(-c2cc(N3CCOCC3)nc(N3CCOCC3)n2)cn1 [buparlisib] | 1 (active) |
| Nc1ccn([C@@H]2O[C@H](CO)[C@@H](O)[C@H]2O)c(=O)n1 [Cytidine] | 0 (inactive) |
| OC(CCN1CCCCC1)(c1ccccc1)C1CCCCC1 (stereo not given) [trihexyphenidyl] | 0 (inactive) |
| COc1cc([C@@H]2c3cc4c(cc3[C@@H](O[C@@H]3O[C@@H]5CO[C@@H](C)O[C@H]5[C@H](O)[C@H]3O)[C@H]3COC(=O)[C@H]23)OCO4)cc(OC)c1O [etoposide] | 1 (active) |
| CCN1CCN(c2cc(-c3ccc(F)cc3)c3c(n2)CCCCCC3)CC1 [blonanserin] | 1 (active) |
| COc1cc2c(NC3CCN(C(C)C)CC3)nc(C3CCCCC3)nc2cc1OCCCN1CCCC1 | 1 (active) |
| COc1cc2ncn(-c3cc(OCc4ccccc4C(F)(F)F)c(C(N)=O)s3)c2cc1OC | 1 (active) |
| CCCCC1C(=O)N(c2ccccc2)N(c2ccc(O)cc2)C1=O (stereo not given) [oxyphenbutazone] | 1 (active) |
| Cc1ccccc1N1C(=O)c2cc(S(N)(=O)=O)c(Cl)cc2NC1C (stereo not given) [metolazone] | 0 (inactive) |
| Cc1nc(NC(=O)N2CCC[C@H]2C(N)=O)sc1-c1csc(C(C)(C)C)n1 | 0 (inactive) |
